Source: PubChem BioAssay AID1159580 (chemical genetic matrix, 2015)
The whole screen tested about 5,500 compounds, of which about 2,000 (36%) were called active. About 18% were inconclusive and are not listed. No stated cut-off is given here; in the data, active means normalized growth mostly below about 0.91 (no sharp cut-off); inconclusive means no clear call, values can overlap the other calls; inactive means mostly above about 0.92. This is one part of the list. Where a SMILES comes first, the peptide text is derived from it. Bridges are numbered along the chain shown (N, C = ends). [ ]: non-standard residue; d: D form. The star is where a group is joined. ξ: configuration not given here. ξDab(CH2SO3H) = NC(CCNCS(=O)(=O)O)C(=O)O; Heptanoyl(6-Me) = CC(C)CCCCC(=O)*; Dab = NCC[CH](N)C(=O)O

Assay: chemical genetic growth profiling, strain panel (AID 1159580);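 further: tested at 20 µM; growth read once vehicle control cultures reached saturation at 30 °C; 1 = growth at the plate median or of vehicle wells; lower values mean less growth of the strain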
Details: growth OD

Measured: normalized growth

CCC(C)C1NC(=O)C(CCNCS(=O)(=O)O)NC(=O)C(NC(=O)C(CCNCS(=O)(=O)O)NC(=O)C(NC(=O)C(CCNCS(=O)(=O)O)NC(=O)CCCCC(C)C)C(C)O)CCNC(=O)C(C(C)O)NC(=O)C(CCNCS(=O)(=O)O)NC(=O)C(CCNCS(=O)(=O)O)NC(=O)C(C(C)CC)NC1=O (configuration not stated) ({Heptanoyl(6-Me)}-[ξDab(CH2SO3H)]T[ξDab(CH2SO3H)][Dab][ξDab(CH2SO3H)]II[ξDab(CH2SO3H)][ξDab(CH2SO3H)]T; lactam 4-C; configuration not given here)
inactive: S. cerevisiae deletion strains, locus YJR075W, strain HOC1, active compounds read low 1 | S. cerevisiae deletion strains, locus YKL009W, strain mrt4, active compounds read low 0.986 | S. cerevisiae deletion strains, locus YKL068W, active compounds read low 0.964 | S. cerevisiae deletion strains, locus YKL085W, strain MDH1 (second series), active compounds read low 0.951 | S. cerevisiae deletion strains, locus YKL085W, strain MDH1, active compounds read low 0.951 | S. cerevisiae deletion strains, locus YKL160W, strain elf1, active compounds read low 1.02 | S. cerevisiae deletion strains, locus YKL190W, strain CNB1, active compounds read low 0.969 | S. cerevisiae deletion strains, locus YKR001C, strain vps1, active compounds read low 0.972 | S. cerevisiae deletion strains, locus YKR026C, strain gcn3, active compounds read low 0.98 | S. cerevisiae deletion strains, locus YKR091W, strain srl3, active compounds read low 0.98 | S. cerevisiae deletion strains, locus YLL001W, strain dnm1, active compounds read low 0.994 | S. cerevisiae deletion strains, locus YLL026W, active compounds read low 0.997 | S. cerevisiae deletion strains, locus YLL041C, strain sdh2, active compounds read low 0.993 | S. cerevisiae deletion strains, locus YLR027C, strain aat2, active compounds read low 0.995 | S. cerevisiae deletion strains, locus YLR039C, strain RIC1, active compounds read low 0.962 | S. cerevisiae deletion strains, locus YLR058C, strain SHM2, active compounds read low 0.988 | S. cerevisiae deletion strains, locus YLR102C, strain apc9, active compounds read low 0.962 | S. cerevisiae deletion strains, locus YLR113W, strain HOG1, active compounds read low 1.1 | S. cerevisiae deletion strains, locus YLR221C, strain rsa3, active compounds read low 0.99 | S. cerevisiae deletion strains, locus YLR258W, strain gsy2, active compounds read low 0.99 | S. cerevisiae deletion strains, locus YLR262C, strain YPT6 (second series), active compounds read low 0.997 | S. cerevisiae deletion strains, locus YLR262C, strain YPT6, active compounds read low 0.992 | S. cerevisiae deletion strains, locus YLR268W, strain sec22, active compounds read low 0.978 | S. cerevisiae deletion strains, locus YLR320W, strain mms22, active compounds read low 0.96 | S. cerevisiae deletion strains, locus YLR330W, strain CHS5, active compounds read low 0.968 | S. cerevisiae deletion strains, locus YLR342W, strain FKS1 (second series), active compounds read low 1.02 | S. cerevisiae deletion strains, locus YLR342W, strain FKS1, active compounds read low 1 | S. cerevisiae deletion strains, locus YLR357W, strain rsc2, active compounds read low 0.963 | S. cerevisiae deletion strains, locus YLR370C, strain arc18, active compounds read low 0.979 | S. cerevisiae deletion strains, locus YLR371W, strain rom2, active compounds read low 0.962 | S. cerevisiae deletion strains, locus YLR384C, strain iki3, active compounds read low 0.998 | S. cerevisiae deletion strains, locus YLR418C, strain cdc73, active compounds read low 0.989 | S. cerevisiae deletion strains, locus YML016C, strain PPZ1, active compounds read low 0.978 | S. cerevisiae deletion strains, locus YML032C, strain rad52, active compounds read low 0.963 | S. cerevisiae deletion strains, locus YML120C, strain ndi1, active compounds read low 0.971 | S. cerevisiae deletion strains, locus YML124C, strain tub3, active compounds read low 0.964 | S. cerevisiae deletion strains, locus YMR058W, strain fet3, active compounds read low 0.987 | S. cerevisiae deletion strains, locus YMR078C, strain ctf18, active compounds read low 0.976 | S. cerevisiae deletion strains, locus YMR125W, strain sto1, active compounds read low 0.973 | S. cerevisiae deletion strains, locus YMR129W, active compounds read low 0.979 | S. cerevisiae deletion strains, locus YMR205C, strain PFK2, active compounds read low 0.958 | S. cerevisiae deletion strains, locus YMR223W, strain ubp8, active compounds read low 0.99 | S. cerevisiae deletion strains, locus YMR231W, strain pep5, active compounds read low 0.987 | S. cerevisiae deletion strains, locus YMR263W, strain SAP30, active compounds read low 0.985 | S. cerevisiae deletion strains, locus YMR307W, strain GAS1, active compounds read low 1.12 | S. cerevisiae deletion strains, locus YNL067W, strain RPL9B, active compounds read low 0.991 | S. cerevisiae deletion strains, locus YNL071W, strain lat1, active compounds read low 0.981 | S. cerevisiae deletion strains, locus YNL128W, strain TEP1, active compounds read low 0.971 | S. cerevisiae deletion strains, locus YNL153C, strain GIM3, active compounds read low 0.987 | S. cerevisiae deletion strains, locus YNL183C, strain NPR1, active compounds read low 0.935 | S. cerevisiae deletion strains, locus YNL209W, strain ssb2, active compounds read low 1.02 | S. cerevisiae deletion strains, locus YNL233W, strain BNI4, active compounds read low 0.996 | S. cerevisiae deletion strains, locus YNL248C, strain rpa49, active compounds read low 1.02 | S. cerevisiae deletion strains, locus YNL250W, strain rad50, active compounds read low 0.95 | S. cerevisiae deletion strains, locus YNL271C, strain bni1, active compounds read low 0.963 | S. cerevisiae deletion strains, locus YNL298W, strain CLA4, active compounds read low 0.974 | S. cerevisiae deletion strains, locus YNL307C, strain MCK1, active compounds read low 0.982 | S. cerevisiae deletion strains, locus YNL322C, strain KRE1 (second series), active compounds read low 0.983 | S. cerevisiae deletion strains, locus YNL322C, strain KRE1, active compounds read low 0.972 | S. cerevisiae deletion strains, locus YNR049C, strain mso1, active compounds read low 0.994 | S. cerevisiae deletion strains, locus YNR052C, strain pop2, active compounds read low 0.968 | S. cerevisiae deletion strains, locus YOL006C, strain TOP1, active compounds read low 1.02 | S. cerevisiae deletion strains, locus YOL012C, strain htz1 0.945 | S. cerevisiae deletion strains, locus YOL147C, strain pex11, active compounds read low 0.982 | S. cerevisiae deletion strains, locus YOR001W, strain rrp6, active compounds read low 0.961 | S. cerevisiae deletion strains, locus YOR061W, strain CKA2, active compounds read low 0.978 | S. cerevisiae deletion strains, locus YOR069W, strain VPS5, active compounds read low 0.983 | S. cerevisiae deletion strains, locus YOR070C, strain gyp1, active compounds read low 0.996 | S. cerevisiae deletion strains, locus YOR080W, strain dia2, active compounds read low 0.984 | S. cerevisiae deletion strains, locus YOR083W, strain WHI5, active compounds read low 0.987 | S. cerevisiae deletion strains, locus YOR106W, strain vam3, active compounds read low 1.03 | S. cerevisiae deletion strains, locus YOR136W, strain idh2, active compounds read low 0.966 | S. cerevisiae deletion strains, locus YOR144C, strain elg1, active compounds read low 0.962 | S. cerevisiae deletion strains, locus YOR184W, strain ser1, active compounds read low 1.01 | S. cerevisiae deletion strains, locus YOR231W, strain MKK1, active compounds read low 0.998 | S. cerevisiae deletion strains, locus YOR265W, strain rbl2, active compounds read low 0.998 | S. cerevisiae deletion strains, locus YOR270C, strain vph1, active compounds read low 0.834 | S. cerevisiae deletion strains, locus YOR290C, strain snf2, active compounds read low 1.01 | S. cerevisiae deletion strains, locus YOR316C, strain cot1, active compounds read low 0.947 | S. cerevisiae deletion strains, locus YPL051W, strain arl3, active compounds read low 1 | S. cerevisiae deletion strains, locus YPL055C, strain LGE1, active compounds read low 0.991 | S. cerevisiae deletion strains, locus YPL078C, strain atp4, active compounds read low 0.998 | S. cerevisiae deletion strains, locus YPL106C, strain sse1, active compounds read low 0.941 | S. cerevisiae deletion strains, locus YPL240C, strain hsp82, active compounds read low 0.988 | S. cerevisiae deletion strains, locus YPL241C, strain CIN2, active compounds read low 0.974 | S. cerevisiae deletion strains, locus YPL256C, strain CLN2, active compounds read low 1.06 | S. cerevisiae deletion strains, locus YPR119W, strain clb2, active compounds read low 0.955 | S. cerevisiae deletion strains, locus YPR141C, strain kar3, active compounds read low 0.937 | S. cerevisiae deletion strains, locus YPR163C, strain tif3, active compounds read low 0.971 | S. cerevisiae deletion strains, locus YPR167C, strain met16, active compounds read low 0.945 | S. cerevisiae deletion strains, strain wtn01, active compounds read low 0.973 | S. cerevisiae strains, strain wild type, active compounds read low 0.98
